In test [1] the target is Glucocorticoid receptor (Homo sapiens) (UniProt P04150). Put plainly: GR-GFP Redistribution (AID 450;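 active = compounds whose dose series gives a full or clear partial fitted curve of increased nuclear translocation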; also: potency is read from the fitted curve at half-maximal effect). Conditions: U2OS GR-GFP nuclear translocation, laser cytometry, 2 h.
The target is the same in test [2]. Put plainly: GR-EFC Redistribution (AID 451; calls by dose curve; also: potency is read from the fitted curve at half-maximal effect). Conditions: CHO-K1 GR-EFC translocation, beta-gal luminescence, 2 h. In outline:
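CHO-K1 cells stably expressing nuclear-localized β-gal enzyme acceptor and GR fused C-terminally to the enzyme donor fragment; ligand-driven nuclear translocation restores β-gal by complementation. Compounds titrated up to 46 uM final, 2 h at 37 °C; luminescence read.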

Test [3] concerns the target Mitogen-activated protein kinase 10 (Mus musculus) (UniProt Q61831). Put plainly: JNK3 AlphaScreen Assay (AID 530; active = well fitted curve in either direction with a large enough effect, not every such curve was filed as active;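 also: kinase came from lysate of stimulated human HepG2 cells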). The conditions noted are these: JNK3 lysate, c-Jun phosphorylation; series mostly up to 57.1 µM. Summed up: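 Biotinylated GST-cJun(1-79) served as substrate for JNK3 in HepG2 lysates stimulated with IL-1beta and TNF-alpha. ATP was 10 uM final, pH 7.6. Ser73 phosphorylation was quantified by AlphaScreen (680 nm excitation).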

Test [4] has as its target Cytochrome P450 3A4 (Homo sapiens) (UniProt P08684). Put plainly: qHTS Assay for Activators of Cytochrome P450 3A4 (AID 885). Also: nearly all actives have a fitted effect of over 65% in size. The conditions noted are these: recombinant CYP3A4, Luciferin-PPXE luminescence, 60 min; series mostly up to 57.1 µM. In outline: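 Luminescent readout of luciferin formed from 25 uM Luciferin-PPXE (KM level) by 20 nM CYP3A4 in 200 mM KPO4, with 60 min NADPH-driven reaction at room temperature after 10 min compound exposure. Ketoconazole (57 uM) defined 100% inhibition.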

The target in test [5] is Cytochrome P450 2C19 (Homo sapiens) (UniProt P33261). Put plainly: qHTS Assay for Inhibitors and Substrates of Cytochrome P450 2C19 (AID 899). Also: potency is read from the fitted curve at half-maximal effect; nearly all actives have a fitted effect of over 60% in size. Conditions: recombinant CYP2C19, luciferin-H EGE luminescence; series mostly up to 57.1 µM. Summed up:
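NADPH-dependent conversion of Luciferin-H EGE (10uM, at KM) by 5nM enzyme in 50mM KPO4, 60 min at 37C following 10 min compound preincubation. Stopped with luciferin detection buffer; luminescence read after 20 min.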

Test [6] concerns the target DNA dC->dU-editing enzyme APOBEC-3G (Homo sapiens) (UniProt Q9HC16). Put plainly: qHTS for inhibitors of Vif-A3G interactions: Validation (AID 588379). Conditions: Vif-A3G protein interaction assay; series mostly up to 46.1 µM. Summed up:
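Yellow fluorescence (Ex 488, Em 500-530) of Vif-coexpressing HeLa A3G-eYFP cells, scanned by Acumen cytometer, reports blocked A3G degradation. Cells plated at 700/well overnight at 37 deg C before compound addition, then a further overnight compound incubation at 37 deg C.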

Test [7] has as its system Zika virus NS2B-NS3 protease. As to the kind of experiment: Primary screen GU AMC qHTS for Zika virus inhibitors (AID 1347154). Also: nearly all actives have a fitted effect of over 70% in size. The conditions noted are these: Zika NS2B-NS3 unlinked protease, AMC fluorogenic substrate; series mostly up to 54.1 µM. In outline: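 Unlinked Zika NS2B hydrophilic domain/NS3 protease domain noncovalent complex (25 nM final) in 10 mM Tris-HCl pH 8.0, 0.01% Tween 20, with AMC peptide substrate. Fluorescence (ex 340, em 450 nm) change over 15 min, room temperature; percent inhibition fitted to 4-parameter Hill equation.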

Test [8] in a line: Primary qHTS for small molecule stabilizers of the endoplasmic reticulum resident proteome: Secreted ER Calcium Modulated Protein (SERCaMP) assay (AID 1508630). The conditions noted are these: SH-SY5Y GLuc-SERCaMP (Gaussia luciferase released on ER calcium loss) secretion, thapsigargin, luminescence; series mostly up to 38.4 µM. In outline: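 The SH-SY5Y reporter protocol was run at 3 concentrations up to 38.3 uM (primary) or 11 concentrations (follow-up): 16 h compound, 100 nM thapsigargin for 4 h, then extracellular luciferase luminescence.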

The target of test [9] is 3',5'-cyclic-AMP phosphodiesterase 4B (Homo sapiens) (UniProt Q07343). As to the kind of experiment: qHTS Assay for Inhibitors of PDE-IV (AID 607; active = well fitted activation curve with a large enough effect in the main read-out, with a control signal flat, not every such curve was filed as active). Conditions: HEK293 ACTOne CNG channel cells, membrane potential fluorescence; series mostly up to 22.9 µM. Summed up: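 Cell-based read-out of cAMP via a modified cyclic nucleotide-gated channel and membrane potential dye (535/590 nm) in HEK293 cells expressing PDE4 endogenously. Compounds tested up to 22.9 uM final; 100 uM RO 20-1724 reference.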

The target in test [10] is Ubiquitin carboxyl-terminal hydrolase 1 (Homo sapiens) (UniProt O94782). As to the kind of experiment: Inhibitors of USP1/UAF1: Pilot qHTS (AID 504865). Also: nearly all actives have a fitted effect of over 35% in size. Also: potency is read from the fitted curve at half-maximal effect. The conditions noted are these: purified USP1/UAF1, Ub-rhodamine cleavage fluorescence; series mostly up to 114 µM. Summed up:
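Deubiquitinase activity followed as kinetic rhodamine fluorescence release from 150 nM Ub-Rho. 1 nM USP1/UAF1 with compound, after 15 min room-temperature preincubation, in HEPES pH 7.8 buffer containing TCEP, EDTA, BSA and Tween-20.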

The target of test [11] is Cytochrome P450 3A4 (Homo sapiens) (UniProt P08684). Put plainly: qHTS Assay for Inhibitors and Substrates of Cytochrome P450 3A4 (AID 884). Also: nearly all actives have a fitted effect of over 50% in size. Also: potency is read from the fitted curve at half-maximal effect. The conditions noted are these: recombinant CYP3A4, Luciferin-PPXE luminescence; series mostly up to 57.1 µM. Summed up:
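Luminescent readout of luciferin produced by CYP3A4 (20 nM) dealkylation of Luciferin-PPXE, 25 uM (its KM). NADPH-driven reaction ran 60 min at RT after 10 min compound preincubation; data scaled to 57 uM ketoconazole as 100% inhibition.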

Test [12] has as its target Cytochrome P450 2D6 (Homo sapiens) (UniProt P10635). As to the kind of experiment: qHTS Assay for Inhibitors and Substrates of Cytochrome P450 2D6 (AID 891). Also: potency is read from the fitted curve at half-maximal effect; nearly all actives have a fitted effect of over 60% in size. The conditions noted are these: recombinant CYP2D6, luciferin-ME EGE luminescence; series mostly up to 57.1 µM. Summed up:
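Luminescent read-out of luciferin formed by 5 nM human CYP2D6 demethylating 30 uM Luciferin-ME EGE (Km level) over 60 min at room temperature after NADPH regeneration addition. Data normalized to full inhibition by 1.43 uM quinidine.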

The target in test [13] is Cytochrome P450 2C9 (Homo sapiens) (UniProt P11712). As to the kind of experiment: qHTS Assay for Inhibitors and Substrates of Cytochrome P450 2C9 (AID 883). Also: potency is read from the fitted curve at half-maximal effect; nearly all actives have a fitted effect of over 60% in size. Conditions: recombinant CYP2C9, luciferin-H luminescence, 60 min; series mostly up to 57.1 µM. In outline: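 A luminogenic readout tracked human CYP2C9 (10nM) converting deoxyluciferin (100uM, at KM) in 25mM KPO4 during 60 min at 37C with regenerated NADPH. Values normalized to 57uM sulphaphenazole as complete inhibition.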

Unmarked numbers belong to inactive results. Records with an inconclusive call do not appear. The source made the active and inactive calls. Unless noted, calls follow the shape of the dose curve; as a rule, active = well fitted curve in the direction sought with a large enough effect; inconclusive = small, poorly fitted or top-dose-only effect, or another doubt; inactive = no such curve, though single readings can be large; an effect the other way counts as inactive or inconclusive.

Chain of Cytochrome P450 3A4 (Homo sapiens) (P08684 whole entry, looked up): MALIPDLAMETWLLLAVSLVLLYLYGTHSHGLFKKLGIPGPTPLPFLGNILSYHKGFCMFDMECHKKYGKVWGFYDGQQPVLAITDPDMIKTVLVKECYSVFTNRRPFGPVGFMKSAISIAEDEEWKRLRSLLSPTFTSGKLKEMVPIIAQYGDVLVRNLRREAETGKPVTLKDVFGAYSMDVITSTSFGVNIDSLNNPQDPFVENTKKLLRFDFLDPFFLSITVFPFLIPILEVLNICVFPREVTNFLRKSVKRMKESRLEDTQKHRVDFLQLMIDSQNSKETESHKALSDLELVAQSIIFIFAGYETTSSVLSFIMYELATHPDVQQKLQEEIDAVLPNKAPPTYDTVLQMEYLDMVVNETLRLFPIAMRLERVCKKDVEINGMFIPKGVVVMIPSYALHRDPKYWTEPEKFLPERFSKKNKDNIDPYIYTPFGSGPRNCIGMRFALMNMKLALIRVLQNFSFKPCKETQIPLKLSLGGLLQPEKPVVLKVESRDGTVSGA
Chain of DNA dC->dU-editing enzyme APOBEC-3G (Homo sapiens) (Q9HC16 whole entry, looked up): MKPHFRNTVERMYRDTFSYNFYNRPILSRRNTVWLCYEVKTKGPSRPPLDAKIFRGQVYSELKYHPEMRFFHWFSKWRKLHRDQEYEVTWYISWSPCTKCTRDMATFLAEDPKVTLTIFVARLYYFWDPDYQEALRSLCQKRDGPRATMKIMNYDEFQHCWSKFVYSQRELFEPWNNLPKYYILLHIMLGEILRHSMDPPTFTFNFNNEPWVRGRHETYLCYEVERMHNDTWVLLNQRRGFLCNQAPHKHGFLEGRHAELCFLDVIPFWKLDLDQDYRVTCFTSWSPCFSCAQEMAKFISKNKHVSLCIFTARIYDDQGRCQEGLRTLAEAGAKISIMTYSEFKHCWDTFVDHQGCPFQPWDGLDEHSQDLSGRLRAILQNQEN
Chain of 3',5'-cyclic-AMP phosphodiesterase 4B (Homo sapiens) (Q07343 whole entry, looked up): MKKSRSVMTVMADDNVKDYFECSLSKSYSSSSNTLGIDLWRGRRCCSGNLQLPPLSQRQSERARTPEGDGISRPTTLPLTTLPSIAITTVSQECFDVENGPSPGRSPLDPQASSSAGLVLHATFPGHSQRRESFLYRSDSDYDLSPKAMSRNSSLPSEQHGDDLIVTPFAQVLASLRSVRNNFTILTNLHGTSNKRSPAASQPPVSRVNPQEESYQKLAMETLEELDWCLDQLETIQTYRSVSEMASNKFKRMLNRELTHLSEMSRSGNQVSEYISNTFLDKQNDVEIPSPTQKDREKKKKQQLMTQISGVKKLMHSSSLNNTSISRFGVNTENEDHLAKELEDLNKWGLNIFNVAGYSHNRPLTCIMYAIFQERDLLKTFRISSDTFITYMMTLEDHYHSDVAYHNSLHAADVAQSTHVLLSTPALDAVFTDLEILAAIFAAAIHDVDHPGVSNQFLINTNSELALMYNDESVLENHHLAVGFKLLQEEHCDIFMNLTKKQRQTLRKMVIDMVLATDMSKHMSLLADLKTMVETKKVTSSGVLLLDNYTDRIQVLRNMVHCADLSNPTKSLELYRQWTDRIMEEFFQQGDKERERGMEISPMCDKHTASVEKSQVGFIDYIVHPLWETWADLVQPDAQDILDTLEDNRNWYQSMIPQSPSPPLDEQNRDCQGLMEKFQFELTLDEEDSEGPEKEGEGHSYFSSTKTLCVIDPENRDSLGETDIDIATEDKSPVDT
Chain of Ubiquitin carboxyl-terminal hydrolase 1 (Homo sapiens) (O94782 whole entry, looked up): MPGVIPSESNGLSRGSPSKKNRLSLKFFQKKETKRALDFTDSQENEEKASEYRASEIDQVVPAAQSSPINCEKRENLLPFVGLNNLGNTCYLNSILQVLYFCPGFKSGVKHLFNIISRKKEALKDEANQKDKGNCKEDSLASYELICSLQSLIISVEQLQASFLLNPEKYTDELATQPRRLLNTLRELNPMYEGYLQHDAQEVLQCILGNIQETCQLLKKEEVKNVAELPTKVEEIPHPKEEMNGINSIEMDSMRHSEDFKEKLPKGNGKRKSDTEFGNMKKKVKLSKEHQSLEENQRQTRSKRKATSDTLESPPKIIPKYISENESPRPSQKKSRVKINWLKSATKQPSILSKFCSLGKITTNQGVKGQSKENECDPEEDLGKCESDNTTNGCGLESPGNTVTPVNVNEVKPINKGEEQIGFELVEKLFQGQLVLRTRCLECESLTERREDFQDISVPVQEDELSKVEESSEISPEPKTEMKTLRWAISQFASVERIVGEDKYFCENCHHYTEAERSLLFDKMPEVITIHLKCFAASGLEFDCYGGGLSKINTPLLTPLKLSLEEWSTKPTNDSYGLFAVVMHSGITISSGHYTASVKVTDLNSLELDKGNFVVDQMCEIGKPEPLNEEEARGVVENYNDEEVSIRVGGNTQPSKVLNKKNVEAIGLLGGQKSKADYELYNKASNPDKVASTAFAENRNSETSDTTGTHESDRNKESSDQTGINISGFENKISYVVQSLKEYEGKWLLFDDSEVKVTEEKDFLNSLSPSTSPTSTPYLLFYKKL
Chain of Glucocorticoid receptor (Homo sapiens) (P04150 whole entry, looked up): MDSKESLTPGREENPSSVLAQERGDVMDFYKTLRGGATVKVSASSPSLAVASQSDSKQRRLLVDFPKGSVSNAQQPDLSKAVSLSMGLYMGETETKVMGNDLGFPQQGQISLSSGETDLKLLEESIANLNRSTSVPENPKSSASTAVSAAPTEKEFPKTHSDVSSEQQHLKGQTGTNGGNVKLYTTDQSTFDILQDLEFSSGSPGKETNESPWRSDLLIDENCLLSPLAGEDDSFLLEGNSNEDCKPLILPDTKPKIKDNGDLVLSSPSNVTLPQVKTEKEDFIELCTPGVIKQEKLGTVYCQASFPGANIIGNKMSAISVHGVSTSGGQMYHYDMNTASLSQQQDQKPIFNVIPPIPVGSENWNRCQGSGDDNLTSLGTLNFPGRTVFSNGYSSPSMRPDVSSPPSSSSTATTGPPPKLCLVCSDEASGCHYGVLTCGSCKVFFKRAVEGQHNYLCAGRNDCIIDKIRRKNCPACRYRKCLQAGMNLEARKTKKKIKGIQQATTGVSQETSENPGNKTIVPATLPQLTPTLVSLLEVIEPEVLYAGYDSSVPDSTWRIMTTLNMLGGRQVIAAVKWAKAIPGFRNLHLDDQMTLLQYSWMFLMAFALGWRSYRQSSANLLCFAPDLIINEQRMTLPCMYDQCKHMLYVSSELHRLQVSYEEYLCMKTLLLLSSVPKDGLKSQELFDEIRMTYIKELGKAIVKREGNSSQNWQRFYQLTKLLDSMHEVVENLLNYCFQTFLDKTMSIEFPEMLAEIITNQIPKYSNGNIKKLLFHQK
Chain of Cytochrome P450 2C19 (Homo sapiens) (P33261 whole entry, looked up): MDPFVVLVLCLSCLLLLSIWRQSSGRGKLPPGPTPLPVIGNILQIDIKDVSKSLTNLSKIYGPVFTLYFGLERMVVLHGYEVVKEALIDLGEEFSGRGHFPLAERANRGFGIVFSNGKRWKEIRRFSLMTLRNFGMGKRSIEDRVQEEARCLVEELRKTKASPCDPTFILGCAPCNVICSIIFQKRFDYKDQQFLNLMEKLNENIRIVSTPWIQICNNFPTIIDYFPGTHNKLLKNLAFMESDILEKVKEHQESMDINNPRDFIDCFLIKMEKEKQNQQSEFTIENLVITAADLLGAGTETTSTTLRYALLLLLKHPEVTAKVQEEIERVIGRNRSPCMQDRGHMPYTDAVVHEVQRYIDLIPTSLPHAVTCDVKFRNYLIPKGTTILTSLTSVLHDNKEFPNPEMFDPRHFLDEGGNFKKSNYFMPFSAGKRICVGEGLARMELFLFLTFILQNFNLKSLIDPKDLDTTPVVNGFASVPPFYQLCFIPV
Chain of Cytochrome P450 2D6 (Homo sapiens) (P10635 whole entry, looked up): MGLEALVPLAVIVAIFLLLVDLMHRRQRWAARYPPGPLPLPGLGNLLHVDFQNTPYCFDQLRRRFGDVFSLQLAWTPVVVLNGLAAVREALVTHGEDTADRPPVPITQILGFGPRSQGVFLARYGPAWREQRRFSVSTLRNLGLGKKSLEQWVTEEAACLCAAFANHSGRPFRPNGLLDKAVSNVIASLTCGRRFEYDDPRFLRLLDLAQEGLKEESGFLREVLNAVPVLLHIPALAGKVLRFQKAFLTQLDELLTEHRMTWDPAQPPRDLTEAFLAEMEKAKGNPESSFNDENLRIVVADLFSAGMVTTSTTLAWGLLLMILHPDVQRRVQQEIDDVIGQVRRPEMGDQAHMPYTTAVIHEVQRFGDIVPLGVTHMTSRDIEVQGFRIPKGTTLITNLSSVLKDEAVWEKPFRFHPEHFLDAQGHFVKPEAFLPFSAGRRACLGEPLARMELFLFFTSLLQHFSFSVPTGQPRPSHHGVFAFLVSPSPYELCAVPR
Chain of Cytochrome P450 2C9 (Homo sapiens) (P11712 whole entry, looked up): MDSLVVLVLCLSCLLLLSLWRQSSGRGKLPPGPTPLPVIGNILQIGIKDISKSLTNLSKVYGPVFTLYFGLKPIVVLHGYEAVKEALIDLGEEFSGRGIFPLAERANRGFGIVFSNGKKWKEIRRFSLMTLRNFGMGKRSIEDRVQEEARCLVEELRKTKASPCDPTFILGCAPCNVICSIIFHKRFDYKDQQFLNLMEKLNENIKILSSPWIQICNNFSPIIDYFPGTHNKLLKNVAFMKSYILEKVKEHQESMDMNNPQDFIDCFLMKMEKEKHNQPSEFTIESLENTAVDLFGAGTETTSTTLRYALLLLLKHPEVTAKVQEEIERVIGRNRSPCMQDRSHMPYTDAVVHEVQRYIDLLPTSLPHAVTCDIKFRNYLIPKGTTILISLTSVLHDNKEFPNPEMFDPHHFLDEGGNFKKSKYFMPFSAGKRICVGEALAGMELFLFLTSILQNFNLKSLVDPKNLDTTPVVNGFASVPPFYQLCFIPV

Take `Cc1cc(C)c(S(=O)(=O)Nc2cccc(C(F)(F)F)c2)c(C)c1`: the Potency is over 46 µM in test [1], over 46 µM in [2] and 3.16 µM (active) in test [5]. The Potency entry in test [3], in [4], in test [6], in test [7] and in test [8] was “inactive” in each case.
Regarding `C[N+](C)(CCCCCC[N+](C)(C)CCCN1C(=O)c2ccccc2C1=O)CCCN1C(=O)c2ccccc2C1=O`, the Potency in [1] and in test [2] was over 46 µM each time. For the same compound, the Potency result in test [3], in test [6], in test [7] and in test [8] was “inactive” each time.
For `CNC(=O)[C@H]1O[C@H](n2cnc3c(NCc4cccc(I)c4)nc(Cl)nc32)[C@@H](O)[C@@H]1O`, the Potency in [1] and in test [2] was over 46 µM each time. Further, the Potency entry in test [9], in test [6], in test [7] and in test [8] was “inactive” each time.
For the compound `CCN(CC)C[C@@H]1CCCCN1CC(=O)N1c2ccccc2C(=O)Nc2cccnc21`, the Potency result in test [3], in test [9], in test [4], in test [6], in [7] and in [8] was “inactive” throughout.
Consider `COc1ccc(OC)c2c(=S)c3ccccc3[nH]c12`, for which the Potency in test [1] and in [2] was over 46 µM throughout. Further, the Potency result in test [9], in test [6], in test [7] and in test [8] was “inactive” each time.
Consider `COc1ccc(NC(=O)c2ccc(-c3ccc(-c4noc(C)n4)cc3C)cc2)cc1OCCN(C)C`, for which the Potency in test [1] and in test [2] was over 46 µM each time. In addition, the Potency entry in [3], in [6], in [7] and in [8] was “inactive” in each case.
For `COc1ccc2[nH]cc(CC(N)C(=O)O)c2c1` (stereo unspecified), the Potency result in test [4], in test [10], in test [6], in test [7] and in test [8] was “inactive” throughout.
Regarding `CCN(CC)c1ncnc2c1ncn2[C@@H]1O[C@@H](COP(=O)(O)OP(=O)(O)C(Br)(Br)P(=O)(O)O)[C@H](O)[C@H]1O`, the Potency result in [10], in test [6], in test [7] and in test [8] was “inactive” each time.
As to `C/C=C1\C2C=C(C)CC1(N)c1ccc(=O)[nH]c1C2` (stereo unspecified), the Potency entry in [10], in test [7] and in test [8] was “inactive” each time.
As to `O=C(Nc1ccccc1)[C@@]12C[C@@H]1/C(=N/O)c1ccccc1O2`, the Potency in [1] and in test [2] was over 46 µM in each case. Further, the Potency entry in test [9], in [6], in [7] and in [8] was “inactive” each time.
As for `COc1cc2c(cc1OC)C(c1ccc(N)cc1)=NNC(=O)C2`, the Potency in [1] and in test [2] was over 46 µM each time. Also, the Potency entry in [3], in test [9], in test [4], in test [6], in test [7] and in [8] was “inactive” throughout.
Take `CCOC(=O)C1=C(C)NC(c2ccccc2)=C(C(=O)OCc2ccc([N+](=O)[O-])cc2)[C@@H]1C#Cc1ccccc1`: the Potency in [1] and in [2] was over 46 µM each time. For the same compound, the Potency entry in test [9], in [6], in test [7] and in test [8] was “inactive” in each case.
`OC[C@H]1OC([S-])[C@H](O)[C@@H](O)[C@H]1O.[Au+]` (stereo partly specified): the Potency entry in test [7] and in test [8] was “inactive” in each case.
Take `O=C1C=CC(=O)C2=C1C1c3ccccc3C2c2ccccc21`: the Potency in test [11] is 39.8 µM (active). For the same compound, the Potency result in test [4], in test [7] and in test [8] was “inactive” each time.
On to `CCCCCCCCCCCCC(=O)N1CCCC[C@H]1CNC(=O)[C@@H](N)CCCCN`, for which the Potency in test [1] was over 46 µM; in [2], over 46 µM; in test [5], 7.94 µM (active); in test [10], 50.1 µM (active). The Potency entry in [9], in test [6], in test [7] and in test [8] was “inactive” each time.
As to `CNCCCCCCCCSc1nc(C(C)C)ccc1C(=O)c1cccs1`, the Potency in test [1] was over 46 µM; in [2] it was over 46 µM; in test [11], 2.51 µM (active); in test [12], 0.0063 µM (active). Also, the Potency result in [3], in [4], in [7] and in [8] was “inactive” each time.
As for `NCCCCCCNS(=O)(=O)c1cccc2ccccc12`, the Potency in test [1] and in test [2] was over 46 µM throughout. The Potency result in test [3], in test [9], in test [4], in test [6], in [7] and in [8] was “inactive” throughout.
As to `Cc1ccc(-c2nn(CC(C)(C)C)c3ncnc(N)c23)cc1`, the Potency in [1] and in test [2] was over 46 µM each time. For the same compound, the Potency entry in test [3], in test [6], in [7] and in [8] was “inactive” each time.
In the case of `O=C1c2ccccc2CCC1CNCCc1ccc(O)cc1` (stereo unspecified), the Potency entry in test [7] and in test [8] was “inactive” each time.
With `c1ccc2cc(C3=NCCN3)ncc2c1`, the Potency in test [1] and in test [2] was over 46 µM throughout. Also, the Potency result in test [3], in [9], in test [6], in test [7] and in test [8] was “inactive” each time.
Turning to `Cc1noc(NS(=O)(=O)c2cccc3c(N(C)C)cccc23)c1C`, the Potency is over 46 µM in test [1], over 46 µM in test [2] and 0.631 µM (active) in test [13]. In addition, the Potency result in [3], in test [9], in test [4], in test [6], in [7] and in test [8] was “inactive” in each case.
For `CC(C)C[C@@H](NC(=O)OCC1c2ccccc2-c2ccccc21)C(=O)O`, the Potency in test [1] and in [2] was over 46 µM throughout. The Potency entry in test [6], in [7] and in test [8] was “inactive” in each case.
As for `CC(C)(C)c1cc(O)c(C(C)(C)C)cc1O`, the Potency in test [1] and in test [2] was over 46 µM in each case. Moreover, the Potency entry in test [6], in [7] and in test [8] was “inactive” in each case.
Turning to `CC1OC(OC2C(CO)OC(OC3C(CO)OC(O)C(O)C3O)C(O)C2O)C(O)C(O)C1NC1C=C(CO)C(O)C(O)C1O` (stereo unspecified), the Potency entry in [11], in test [10], in test [7] and in test [8] was “inactive” each time.
As to `COc1ccccc1N1CCN(CCn2c(=O)[nH]c3c([nH]c4ccccc43)c2=O)CC1`, the Potency in test [1] and in test [2] was over 46 µM in each case. The Potency entry in test [3], in test [9], in test [4], in test [6], in [7] and in [8] was “inactive” throughout.
For `CCN(CC)CCCCC1CCN(CC(=O)N2c3ccccc3C(=O)Nc3cccnc32)CC1`, the Potency result in test [11], in test [7] and in [8] was “inactive” each time.
For the compound `C[C@H](CCC(=O)O)[C@H]1CCC2C3CC[C@@H]4C[C@H](O)CC[C@]4(C)C3CC[C@@]21C` (stereo partly specified), the Potency result in test [7] and in test [8] was “inactive” each time.
As to `NCCCCCCNS(=O)(=O)c1ccc2c(Cl)cccc2c1`, the Potency in test [2] is over 46 µM. The Potency entry in test [3], in [6], in test [7] and in test [8] was “inactive” in each case.

Source of the values: PubChem BioAssay (NCATS).
